Measurements: the OligoGym collection

These sequences were tested against CDC34 (assay: pooled miR-30 sensor sort-seq; sequence = guide strand). Conditions: shRNA.
Also: reference of the scale not given here.

Point of comparison: ATGATGTCTGTGTACTCCCGAT, sensor-assay potency score (higher = more potent) -1.21. Against it:
- TTGGTCAGGAACCGAAAGGCTG — higher, -0.731
- TTAGGGTGCCACATCTTGGTCA — higher, -0.421
- TGGTCTTCACGCAGTACTCGGC — higher, -1.2
- TCGTCGTAGAAGAGGTCTGAGC — lower, -1.59
- TCCACTTCCTGTACATCACGGA — higher, -0.313
- TAGATCGCCCTCGTCCACCAGT — higher, -0.743
- TTGAGCTCCAGCAGCAGCGCCT — higher, -0.656
- TAGTCGTCGTAGAAGAGGTCTG — higher, -0.479
- TCGTAGTAGTCGTCGTAGAAGA — lower, -1.53
- TGTCTGTGTACTCCCGATCCTT — higher, -1.06
- TCATCGTCCCCGAAGCAGCTGT — higher, -0.635
- TTGCTCTCTTTCCACTTCCTGT — higher, -0.991
- TAGAAGAGGTCTGAGCCCTCGT — higher, -0.00353
- TAGGGTGCCACATCTTGGTCAG — higher, 0.104
- TCCTCGTAGTAGTCGTCGTAGA — lower, -1.72
- TAGTAGTCGTCGTAGAAGAGGT — higher, -0.785
- TTCCACTTCCTGTACATCACGG — higher, -0.553
- TCGTCCACCAGTGTCACGCGGA — higher, -0.898
- ACACTCAGGAGAATGGTCCTGA — higher, 0.312
- TTCCTGTACATCACGGAGGCGT — higher, -0.234
- TCGTAGAAGAGGTCTGAGCCCT — higher, -0.356
- TAGTCGATGGGGAACTTGAGGC — lower, -1.23
- TTGGTCTTCACGCAGTACTCGG — higher, -1.15
